Test results: PubChem BioAssay
Where a SMILES comes first, the peptide text is derived from it. The star is where a group is joined. Boc = CC(C)(C)OC(=O)*

Key:
[1] = tested on: Botulinum neurotoxin type F light chain protease (Clostridium botulinum); test: Clostridium botulinum type F light chain protease inhibitors, microsphere substrate cleavage, validation (AID 588459); details: multiplex microsphere protease substrate cleavage assay, flow cytometry; at 10 µM; active compounds read high
[2] = target: Botulinum neurotoxin type A (Clostridium botulinum) (UniProt P0DPI0); test: BoNT/A light chain protease inhibitors, biochemical, multiplex microsphere flow cytometry, validation set (AID 588460); details: at 10 µM, active compounds read high
[3] = target: Lethal factor (Bacillus anthracis) (UniProt P15917); test: Bacillus anthracis lethal factor inhibition, microsphere flow cytometry protease assay, validation at 10 µM (AID 588461); details: multiplex microsphere protease cleavage assay, active compounds read high

Measured: inhibition

CCC(C(=O)OCCN(CC)CC)c1ccccc1 (centres undefined)
inactive: [1] 2.4% | [2] 0.3% | [3] 3.3%

O=C(O)CCCCCNC(=O)Nc1ccc2c(c1)OCCO2
inactive: [1] 1.3% | [2] -1.4% | [3] -10.1%

CCCC(=O)O[C@]1(C(=O)CCl)[C@@H](C)C[C@H]2[C@@H]3CCC4=CC(=O)C=C[C@]4(C)[C@@]3(F)C(=O)C[C@@]21C
inactive: [1] 0.9% | [2] -0.6% | [3] 1%

CC(C)CC(NC(=O)C1CCCN1C(=O)OC(C)(C)C)C(=O)NCC(N)=O (stereo not drawn) (Boc-Pro-Leu-Gly-NH2; configuration not given here)
inactive: [1] 3.5% | [2] 0.3% | [3] 4.3%

CC(=O)Nc1cc(O)cc(O)c1
inactive: [1] 6.1% | [2] 0.1% | [3] -1.2%

CC(C)C12CN3CC(C(C)C)(CN(C1)C31C(=O)Nc3ccccc31)C2=O (centres undefined)
inactive: [1] 0.1% | [2] 0.7% | [3] 9%

O=C1C=CC(=O)C(C2=C3C(=O)N(CCc4ccccc4)CC(=O)N3CCC2)=C1
inactive: [1] 1.8% | [2] -0.3% | [3] -4.9%

CC(C)CC(NC(=O)CNC(=O)C1O[C@@H]2OC(C)(C)O[C@@H]2[C@H]2OC(C)(C)O[C@@H]12)C(=O)O (some centres undefined)
inactive: [1] 2.8% | [2] -2% | [3] 2.8%

CCc1nc2ccccc2n1Cc1ccc(OC)c(OC)c1
inactive: [1] -1.2% | [2] 0.6% | [3] 0.6%

CN1/C(=C\C=Nc2ccccc2)C(C)(C)c2ccccc21
inactive: [1] -1.1% | [2] 0.8% | [3] -0.6%

COc1ccc(C2C(C#N)=C(N)Oc3cc(C)[nH]c(=O)c32)c(OC)c1OC (centres undefined)
inactive: [1] 1.9% | [2] 0.1% | [3] 0.8%

Cc1ncc([N+](=O)[O-])n1CC(O)CCl (centres undefined)
inactive: [1] 3.5% | [2] -0.1% | [3] 2.5%

O=C(Nc1ccc(Cl)cn1)Nc1ccccc1Cl
inactive: [1] 2.9% | [2] 0.2% | [3] -4.9%

COc1cccc2c(=O)c3ccccc3oc12
inactive: [1] 12.6% | [2] 3.9% | [3] -4.2%

COc1cc([C@@H]2c3cc4c(cc3[C@H](O)[C@H]3COC(=O)[C@H]23)OCO4)cc(OC)c1OC
inactive: [1] 1.4% | [2] 0% | [3] -2.8%

CC(C)CC1c2[nH]c3ccccc3c2CCN1C(=O)CCC(=O)N(C)C (centres undefined)
inactive: [1] 1.9% | [2] -0.3% | [3] 2.9%

Cc1ccc(S(=O)(=O)NC(=O)Nc2cc(C)ccc2F)cc1
inactive: [1] 3% | [2] -0.1% | [3] -4.1%

O=C(c1ccco1)N1CCCN(Cc2nc(-c3ccc4c(c3)OCO4)no2)CC1
inactive: [1] 1% | [2] 0% | [3] 3.6%

O=C(NCCN1CCCCC1)c1c(O)c2ccccc2[nH]c1=O
inactive: [1] 3.5% | [2] 0.4% | [3] -3.9%

Oc1[nH]c2ccccc2c1C1=NCCCC1
inactive: [1] 3.8% | [2] -0.1% | [3] -8.7%

O=C(O)c1cnccn1
inactive: [1] -5.5% | [2] -1.6% | [3] -1.5%

Cc1nc(C(=O)Nc2ccccc2Cl)cc2c1[nH]c1ccccc12
inactive: [1] -0.3% | [2] -0.9% | [3] -4.5%

O=C(Nc1ccc(F)c([N+](=O)[O-])c1)c1ccc2c(c1)OCCO2
inactive: [1] -3.7% | [2] -2.7% | [3] -7.5%

C=CC1=C(C(=O)O)N2C(=O)C(NC(=O)Cc3ccccc3)C2SC1 (centres undefined)
inactive: [1] 2.1% | [2] 0.1% | [3] -3.4%

CC(C)C12CN3CC(C(C)C)(CN(C1)C3c1ccccc1O)C2=O (centres undefined)
inactive: [1] 4.7% | [2] 1.2% | [3] -5.3%

Nc1ncnc2c1ncn2C1OC(CO)C(O)C1O (centres undefined)
inactive: [1] 14.6% | [2] -0.2% | [3] 2%

CC(COc1ccccc1)N(CCCl)Cc1ccccc1 (centres undefined)
inactive: [1] 0.1% | [2] -2.7% | [3] -5.9%

COc1ccc([C@@H]2Sc3ccccc3N(CCN(C)C)C(=O)[C@@H]2OC(C)=O)cc1
inactive: [1] -1.7% | [2] 0.1% | [3] 1%
